Assay [1] is described as follows: rescue of polyQ-huntingtin neuronal dysfunction in worms, whole organism, C. elegans mechanosensory neurons, N-terminal huntingtin (AID 1599). The note with it: touch response, stronger effect = higher value.
The nature of assay [2]: reducers of polyQ inclusions in PC12 cells, cell-based, NGF-treated PC12, GFPQ80 (AID 1614).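 Further: lower means fewer inclusions and 0 means no inclusions at all.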 The note with it: PC12 NGF-treated GFP-polyQ80 inclusion reduction.
Assay [3] can be described thus: suppressors of polyglutamine aggregation in yeast, 75Q-TubH (AID 1616). The note with it: S. cerevisiae 75Q-TubH polyglutamine aggregation suppression; stronger effect = higher value.
A short description of assay [4]: circadian clock period modulators, cell-based, LOPAC library, luminescence reporter (AID 2774).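 Further: values are relative to mean of DMSO wells on each plate.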 The note with it: circadian reporter cells, at 7 µM, actives lie on both sides.
Assay [5] in a line: hESC survival regulators, cell-based (AID 493140).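 Further: cells exposed to compounds for four days before counting.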 The note with it: human embryonic stem cell survival screen; stronger effect = higher value.
Assay [6] relates to Hepatitis C virus NS3 helicase. As to the kind of experiment: HCV NS3 helicase inhibitors, primary screen, biochemical, fluorescence polarization, LOPAC1280 library (AID 687035; in the data active means inhibition above about 37%). The settings on record: Purified HCV NS3 helicase, Cy5-dT15 ssDNA binding fluorescence polarization; stronger effect = higher value; concentration not given here.
Assay [7] can be described thus: Cy5 fluorescence quenching or enhancement artefacts, artefact control for HCV NS3 helicase inhibitor project, biochemical, LOPAC1280 (AID 687037). The note with it: Cy5-DNA-NS3h complex fluorescence interference counterscreen. For orientation: A counterscreen serves to expose hits that act by an unwanted route or on another target.
A short description of assay [8]: growth inhibition of DIPG glioma cells, dose response, cell-based, SU-DIPG-XVII, MIPE5.0, CellTiter-Glo, qHTS (AID 1347060; cut-off not given, nearly all actives have AC50 up to about 26 µM;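 on AC50: cells exposed to compound for 48 hours before viability readout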). The settings on record: SU-DIPG-XVII viability, CellTiter-Glo ATP luminescence. Background: In ATP-based viability assays light output follows the ATP content of the culture.
Assay [9] in a line: growth inhibition of DIPG glioma cells, dose response, cell-based, SU-DIPG-XIII, MIPE4.0, CellTiter-Glo, qHTS (AID 1347061; cut-off not given, nearly all actives have AC50 up to about 37 µM;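 further: cells exposed to compound for 48 hours before readout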). The note with it: SU-DIPG-XIII viability, CellTiter-Glo ATP luminescence.
Assay [10] in a line: growth inhibition of DIPG glioma cells, dose response, cell-based, JHH-DIPG-1, MIPE4.0, CellTiter-Glo, qHTS (AID 1347062; cut-off not given, nearly all actives have AC50 up to about 27 µM;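 on AC50: cells exposed to compound for two days before readout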). The note with it: JHH-DIPG-1 viability, CellTiter-Glo ATP luminescence.
Assay [11] can be described thus: JHH-DIPG-1 glioma cell viability, MIPE5.0 library, CellTiter-Glo luminescence, qHTS (AID 1347067; cut-off not given, nearly all actives have AC50 up to about 26 µM;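 further: cells exposed to compound for 48 hours before readout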). The note with it: JHH-DIPG-1 glioma viability, CellTiter-Glo ATP luminescence.
Assay [12] is described as follows: SU-DIPG-XXV glioma cell viability, MIPE5.0 library, qHTS (AID 1347068; cut-off not given, nearly all actives have IC50 up to about 30 µM;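 on IC50: cells exposed to compound for 48 hours before viability readout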). On the technique in general: Quantitative high-throughput screening tests each substance at several concentrations.
Assay [13] is described as follows: phospholipid biosynthesis inhibitors in animal cells, primary screen, cell-based, LOPAC library, screen 4 (AID 1347384). The settings on record: phospholipid biosynthesis inhibition screen, at 10 µM.
The nature of assay [14]: SU-DIPG-VI glioma cell viability, MIPE4.0 library, CellTiter-Glo luminescence, qHTS (AID 1347066; cut-off not given, nearly all actives have AC50 up to about 30 µM;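 further: cells exposed to compound for 48 hours before readout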). The note with it: CellTiter-Glo ATP luminescence.
The nature of assay [15]: growth inhibition of DIPG glioma cells, dose response, cell-based, SU-DIPG-IV, MIPE4.0, CellTiter-Glo, qHTS (AID 1347063; cut-off not given, nearly all actives have AC50 up to about 30 µM;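 further: compound exposure lasted 48 hours before the viability readout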). The note with it: SU-DIPG-IV viability, CellTiter-Glo ATP luminescence.
A short description of assay [16]: LFS_MB_1R medulloblastoma cell growth inhibition, synergistic combos for chromothripsis tumors, cisplatin or BGB combos (AID 1671452; in the data active means inhibition above about 80%;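 further: cells exposed for 96 hours before readout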). The settings on record: LFS_MB_1R medulloblastoma cells, stronger effect = higher value.
A short description of assay [17]: MDA-MB-436 breast carcinoma cell growth inhibition, synergistic combos for chromothripsis tumors, BGB or cisplatin combos (AID 1671458).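 Further: cells exposed for 96 hours; 0% = vehicle DMSO and 100% = killing by high DMSO.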 The settings on record: MDA-MB-436 breast carcinoma growth inhibition, drug combinations, stronger effect = higher value.
A short description of assay [18]: growth inhibition of BT084 medulloblastoma cells, cell-based, ICGC_MB145, cisplatin and BGB IC40 combos (AID 1671461; in the data active means inhibition above about 80%;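 further: cells exposed to drugs for 96 hours; 0% = vehicle DMSO and 100% = high DMSO full killing control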). The note with it: drug combinations, stronger effect = higher value.
The nature of assay [19]: growth inhibition of RCMB18 medulloblastoma cells, cell-based, cisplatin and BGB IC40 combos (AID 1671462; in the data active means inhibition above about 80%;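 further: cells exposed to compound for four days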). The settings on record: stronger effect = higher value.
The nature of assay [20]: growth inhibition of CRL1545 osteosarcoma cells, cell-based, cisplatin and BGB IC20 combos (AID 1671464; in the data active means inhibition above about 80%;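 further: cells exposed to compound for 96 hours before readout; 0% = vehicle DMSO and 100% = high DMSO killing control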). The settings on record: stronger effect = higher value.
Setting [21] is: measured here: combination with cisplatin, at 0.5 µM.

“And” between values parts separate entries of the source, which are not always exact repeats. Equal entries are not always repeated. Inconclusive results are not listed. For part of these data: Potency and affinity values are given separately. The source made the active and inactive calls. Unless noted, how the calls were made is not given here.

For `c1ccc([C@H]2CN3CCSC3=N2)cc1`, the rescue above control in [1] was -9.67. This compound had an inclusion score in [2] of 1.5. The aggregation suppression score in assay [3] turned out to be 1.54. The period change in [4] is -0.17 h (inactive). Also, the survival in assay [5] is 17.8 (inactive) and 98.4 (inactive). Besides, in assay [6], the inhibition (usually the change of the read-out against control, counted positive when it falls) is -1% (inactive). The fluorescence ratio (interference) in assay [7] is 1 (inactive). The compound was called inactive in [8], in [9], in [10], in assay [11], in assay [12] and in assay [13].

As for `Clc1cccc(Cl)c1NC1=NCCN1`, the rescue above control in assay [1] came to 13.6. For the same compound, the inclusion score in [2] stood at 2. Further, in [3], the aggregation suppression score worked out at 1.85. The period change in [4] is 0.005 h (inactive). Also, the survival in assay [5] was 20.8 (inactive). Moreover, the inhibition in assay [6] was -4% (inactive). Further, the fluorescence ratio (interference) in assay [7] is 1 (inactive). Further, the outcome in assay [9], in assay [10], in [14] and in [13] was inactive.

Take `Oc1ccc(/C=C/c2cc(O)cc(O)c2)cc1`: the period change in assay [4] was -0.215 h (inactive). For the same compound, the survival in assay [5] was 13.8 (inactive). In addition, the inhibition in assay [6] was -3% (inactive). The fluorescence ratio (interference) in assay [7] is 1 (inactive). The outcome in [10], in assay [14], in assay [11] and in assay [13] was inactive.

For the compound `Cc1noc(NS(=O)(=O)c2ccc(N)cc2)c1C`, the rescue above control in assay [1] is -13. In assay [2], the inclusion score turned out to be 2. In assay [3], the aggregation suppression score was found to be 1.13. In addition, in assay [5], the survival is 8.25 (inactive). The call in assay [9], in assay [10], in [15] and in assay [14] was inactive.

As for `CC[C@H]1CN2CCc3cc(OC)c(OC)cc3[C@@H]2C[C@@H]1C[C@H]1NCCc2cc(OC)c(OC)cc21`, the period change in assay [4] was 0 h (inactive). The inhibition in [6] was 2% (inactive). Also, the fluorescence ratio (interference) in assay [7] was 1 (inactive). The AC50 (in general, the concentration at which the activity in the assay is half-maximal) in assay [8] was 263 nM (active); in assay [10] it was 1320 nM (active); in assay [15] it was 526 nM (active); in [14] it was 20900 nM (active); in assay [11], 833 nM (active). For the same compound, in assay [12], the half-inhibitory concentration (IC50) (commonly the concentration that inhibits the measured activity by half) was 742 nM (active). Also, in assay [13], the compound was classed as inactive.

`Nc1nc2c(ncn2COCCO)c(=O)[nH]1` came in with a rescue above control in assay [1] of 0.24. In addition, the inclusion score in [2] was 2. In [3], the aggregation suppression score was 1.27. Moreover, in [4], the period change is -0.035 h (inactive). Further, in assay [5], the survival is 18.2 (inactive). For the same compound, the inhibition in [6] is -2% (inactive); in assay [16] (at 0.5 µM) it was -33.9% (inactive) and -12.8% (inactive); in assay [16] (measured here: combination with BGB IC40, at 0.05 µM) it was -30% and -19.3%; in assay [16] (setting [21]), -22.8% and -6.62%; in [16] (measured here: combination with cisplatin, at 5 µM), -40.1% and -62.2%; in assay [17] (at 0.5 µM), -28.5% (inactive) and -3.5% (inactive). The inhibition in assay [17] (measured here: BGB combination, at 0.5 µM) was -28% and -11%; in assay [17] (measured here: BGB combination, at 5 µM), -21.3% and -10.7%; in [17] (measured here: cisplatin combination, at 0.5 µM), -47.5% and -0.282%; in assay [17] (measured here: cisplatin combination, at 5 µM), -36.3% and -17.4%; in assay [18] (at 0.5 µM), -21.3% (inactive) and -1.95% (inactive); in [18] (cisplatin combination, at 0.5 µM), -12.5% and -17.2%. Moreover, the inhibition in [18] (cisplatin combination, at 5 µM) is -6.79% and -8.03%; in assay [18] (measured here: BGB IC40 combination 0.05 uM, at 0.05 µM), -1.08% and -21.3%; in assay [18] (single agent, at 5 µM), -0.642% and -9.5%; in assay [19] (at 0.5 µM) it was -24.6% (inactive) and -1.99% (inactive); in assay [19] (cisplatin combo, at 5 µM) it was -16.8% and -20.6%; in assay [19] (measured here: BGB IC40 combination, at 0.05 µM), -28.4% and 4.2%. The inhibition in assay [19] (setting [21]) was -35.4% and 12.7%; in [19] (single agent, at 5 µM), -21.5% and -6.99%; in [20] (at 0.5 µM) it was -37.7% (inactive) and -21.2% (inactive); in [20] (measured here: with BGB IC20 combination, at 0.5 µM), -17.4% and -24.8%; in assay [20] (measured here: with cisplatin IC20 combination, at 0.5 µM), -51.3% and -21.4%; in [20] (single agent, at 0.05 µM), -59.2% and 3.53%. Further, in assay [20] (single agent, at 5 µM), the inhibition is -38.1% and -22.9%. For the same compound, the fluorescence ratio (interference) in [7] was 1 (inactive). The compound was called inactive in assay [8], in assay [9], in assay [10], in assay [15], in assay [11] and in [12]. The result in assay [13] was inactive.

For the compound `CC[C@H](C)C(=O)O[C@H]1C[C@@H](C)C=C2C=C[C@H](C)[C@H](CC[C@@H]3C[C@@H](O)CC(=O)O3)[C@H]21`, the rescue above control in assay [1] is -2.24. Also, in assay [3], the aggregation suppression score turned out to be 0.603. In addition, the survival in [5] is 2.08 (inactive). Moreover, the call in assay [9], in assay [14] and in assay [12] was inactive.

Take `N=C(N)c1ccc(OCCCCCOc2ccc(C(=N)N)cc2)cc1`: in assay [1], the rescue above control was found to be 0. The compound further yielded an aggregation suppression score in assay [3] of 0.265. Besides, the survival in assay [5] was 0.583 (inactive). Moreover, the call in [10], in assay [14] and in assay [13] was inactive.

`c1ccc(CC2=NCCN2)cc1`: the rescue above control in [1] is -6.48. This compound registered an inclusion score in assay [2] of 2. Also, the aggregation suppression score in [3] came out at 1.3. For the same compound, the survival in [5] is 21.6 (inactive).

For the compound `CCN(CCO)CCCC(C)Nc1ccnc2cc(Cl)ccc12` (configuration not stated), in assay [1], the rescue above control was -3.82. In assay [2], this compound returned an inclusion score of 1.5. The aggregation suppression score in assay [3] is 1.3. Further, the compound was called inactive in assay [8], in assay [9], in [10], in assay [15], in [14] and in assay [11]. In assay [12], the call was inactive.

Take `CCCCCN=C(N)N/N=C/c1c[nH]c2ccc(OC)cc12`: the AC50 in assay [8] was 13200 nM (active). Further, the result in assay [9], in assay [14] and in [12] was inactive.

`CN1C(C(=O)Nc2ccccn2)=C(O)c2ccccc2S1(=O)=O` returned a rescue above control in assay [1] of 9.46. The same compound showed an inclusion score in assay [2] of 2. Moreover, the aggregation suppression score in [3] was determined as 0.134. The period change in [4] is -0.07 h (inactive). Besides, the survival in assay [5] was 20 (inactive). Also, in [6], the inhibition is -1% (inactive). For the same compound, in assay [7], the fluorescence ratio (interference) is 1 (inactive). Further, the result in assay [8], in [9], in [10], in [14], in assay [11] and in assay [12] was inactive. For the same compound, the outcome in assay [13] was inactive.

Values taken from PubChem BioAssay.
